Test systems include DU-145 prostate; K-562 leukemia; MALME-3M melanoma; MDA-MB-231 breast; RXF 393 renal; SF-268 CNS; SF-295 CNS; SF-539 CNS; UACC-257 melanoma; M14 melanoma.
Assay in all cases: NCI-60 one-dose screen, 48 h (100 = growth as untreated, 0 = no growth, -100 = all killed)
What all share (conditions): 10 µM unless noted

About 83,000 compounds went through this panel and 20% of them were active in at least one assay; those are over-represented in the sample as a whole.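 Treatment: one concentration, 48 hours, 96-well format. Scoring: percent growth, with anything below 10 considered active.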 Unmarked numbers belong to inactive results. Activity calls are given as the source filed them.

With `Oc1c(O)c(Cl)c(Cl)c(Cl)c1Cl`, the growth in the experiment with DU-145 prostate is 47.5%; in the experiment with K-562 leukemia it was 24.2%; in the experiment with MALME-3M melanoma, 64.7%; in the experiment on MDA-MB-231 breast, 44.8%; with RXF 393 renal it was 7.31% (active); in the experiment with SF-268 CNS it was 24.2%. Moreover, the growth is 9.55% (active) in the experiment with SF-295 CNS, 20.9% in the experiment on SF-539 CNS, -9.22% (active) in the experiment on UACC-257 melanoma and 39.6% with M14 melanoma.

Consider `Clc1ccc(CO/N=C(\Cn2ccnc2)c2ccc(Cl)cc2Cl)c(Cl)c1`, for which the growth in the experiment on DU-145 prostate is 21%; in the experiment on K-562 leukemia, 1.68% (active); in the experiment with MALME-3M melanoma, -50.8% (active); in the experiment on MDA-MB-231 breast, -11.5% (active); in the experiment on RXF 393 renal it was -59.8% (active); in the experiment on SF-268 CNS, 11.6%. Further, the growth is -13.3% (active) in the experiment on SF-295 CNS, -55.1% (active) in the experiment with SF-539 CNS, 6.73% (active) in the experiment on UACC-257 melanoma and -17.4% (active) in the experiment with M14 melanoma.

Take `CC1(C)CN1P(=O)(N1CC1(C)C)N1CC1(C)C` (stereo not given): the growth in the experiment on DU-145 prostate was 121%; in the experiment with K-562 leukemia, 109%; with MALME-3M melanoma, 110%; in the experiment on MDA-MB-231 breast it was 107%; in the experiment with RXF 393 renal, 119%; in the experiment with SF-268 CNS, 106%. Further, the growth in the experiment with SF-295 CNS is 115%; in the experiment with SF-539 CNS, 109%; in the experiment with UACC-257 melanoma, 89.3%; with M14 melanoma, 98.8%.

For the compound `COc1cc2c(c(OC)c1OC)-c1ccc([O-])c(=O)cc1[C@@H](NC(C)=O)CC2.COc1cc2c(c(OC)c1OC)-c1ccc([O-])c(=O)cc1[C@@H](NC(C)=O)CC2.[Cu+2]`, the growth is 4.95% (active) with DU-145 prostate; 2.76% (active) with K-562 leukemia; 52.5% in the experiment on MALME-3M melanoma; 35.5% in the experiment on MDA-MB-231 breast; 13.4% in the experiment on RXF 393 renal; 27.1% with SF-268 CNS. In addition, the growth with SF-295 CNS was 18.7%; with SF-539 CNS, -17.2% (active); in the experiment on UACC-257 melanoma it was 45.1%; with M14 melanoma it was 7.83% (active).

For `CCCCCCCCC(CO)NCCc1ccccc1` (stereo not given), the growth with DU-145 prostate is 102%; in the experiment with K-562 leukemia it was 80.7%; with MALME-3M melanoma it was 109%; in the experiment with MDA-MB-231 breast, 93.1%; in the experiment on RXF 393 renal, 136%; in the experiment on SF-268 CNS, 99.7%. In addition, the growth is 98.1% with SF-295 CNS, 115% in the experiment on SF-539 CNS, 85.7% with UACC-257 melanoma and 92.5% in the experiment on M14 melanoma.

As for `O=[N+]([O-])/C=C\c1ccc(Cl)c(Cl)c1`, the growth in the experiment on DU-145 prostate was 70%; with K-562 leukemia, 11.8%; in the experiment with MALME-3M melanoma, -0.637% (active); with MDA-MB-231 breast it was 74.8%; with RXF 393 renal, -79.8% (active); in the experiment on SF-268 CNS it was 69.2%. In addition, the growth with SF-295 CNS is 98.8%; with SF-539 CNS, 65.2%; in the experiment on UACC-257 melanoma, 69.6%; in the experiment with M14 melanoma it was -9.23% (active).

As for `Brc1ccc2c(c1)c(-c1nc(-c3c[nH]c4ncccc34)cs1)cn2CCN1CCCCC1`, the growth was 82.6% in the experiment with DU-145 prostate; -15.7% (active) in the experiment with K-562 leukemia; 100% in the experiment with MALME-3M melanoma; 62.1% in the experiment on MDA-MB-231 breast; 60.4% with RXF 393 renal; 75.9% in the experiment on SF-268 CNS. The growth is 91.5% in the experiment on SF-295 CNS, 87.3% in the experiment with SF-539 CNS, 96.7% in the experiment on UACC-257 melanoma and 15.8% in the experiment with M14 melanoma.

In the case of `[Cl][Hg][c]1cc(Br)cc(Br)c1`, the growth in the experiment with DU-145 prostate was 79.3%; in the experiment on K-562 leukemia, 6.31% (active); in the experiment on MALME-3M melanoma, 69.8%; with MDA-MB-231 breast, 19.8%; in the experiment with RXF 393 renal, -18.3% (active); in the experiment with SF-268 CNS it was 25.6%. Moreover, the growth was 80.2% with SF-295 CNS, 38.9% in the experiment with SF-539 CNS, 58.5% in the experiment on UACC-257 melanoma and 46.1% in the experiment with M14 melanoma.

On to `CC1=C(CCCOC(=O)[C@H](N)CC(C)C)C2=C(C)C3(CC3)[C@@](C)(O)C(=O)C2=C1`, for which the growth with DU-145 prostate was 11.6%; in the experiment with K-562 leukemia, 101%; in the experiment with MALME-3M melanoma, -44.7% (active); in the experiment with MDA-MB-231 breast, 11.5%; with RXF 393 renal it was -74.7% (active); with SF-268 CNS, 14.6%. Further, the growth was -5.7% (active) in the experiment on SF-295 CNS, -7.07% (active) in the experiment with SF-539 CNS, 24.4% in the experiment with UACC-257 melanoma and -33.2% (active) in the experiment with M14 melanoma.

In the case of `COc1ccc(C2=N[C@@H](Cc3ccccc3)C(=O)Nc3ccsc32)cc1`, the growth with DU-145 prostate was 71.3%; in the experiment on K-562 leukemia, 16.2%; in the experiment with MALME-3M melanoma, 48.6%; in the experiment with MDA-MB-231 breast, 55.9%; in the experiment on RXF 393 renal, 34.3%; in the experiment on SF-268 CNS it was 55.1%. The growth in the experiment on SF-295 CNS is 37%; in the experiment with SF-539 CNS, 44.9%; with UACC-257 melanoma, 44%; in the experiment on M14 melanoma, 20.7%.

For the compound `COc1ccc(C(O)(C(=O)O)c2ccc(OC)cc2)cc1`, the growth in the experiment on DU-145 prostate is 104%; with K-562 leukemia, 87.8%; in the experiment with MALME-3M melanoma, 105%; in the experiment on MDA-MB-231 breast, 85.7%; with RXF 393 renal, 109%; with SF-268 CNS, 95.3%. The growth in the experiment with SF-295 CNS is 87.1%; with SF-539 CNS, 86.8%; in the experiment with UACC-257 melanoma, 90.6%; in the experiment with M14 melanoma, 86.2%.

As to `C=C1C[C@](OC)([C@H](O)C(=O)N[C@@H](OC)[C@@H]2C[C@@H](O)C(C)(C)[C@@H](C[C@@H](COC)OC)O2)O[C@H](C)[C@@H]1C`, the growth in the experiment with DU-145 prostate is -49.9% (active); in the experiment on K-562 leukemia it was -50.1% (active); in the experiment on MALME-3M melanoma, -71.1% (active); in the experiment on MDA-MB-231 breast, -55.7% (active); in the experiment with RXF 393 renal it was -92.7% (active); in the experiment on SF-268 CNS, -32.4% (active). Moreover, the growth is -51.4% (active) in the experiment on SF-295 CNS, -65.9% (active) in the experiment with SF-539 CNS, -53.4% (active) in the experiment on UACC-257 melanoma and -54.6% (active) with M14 melanoma.

Consider `NC(CCl)CCl`, for which the growth is 105% in the experiment with DU-145 prostate; 116% in the experiment with K-562 leukemia; 92.6% with MALME-3M melanoma; 102% in the experiment on MDA-MB-231 breast; 107% in the experiment with RXF 393 renal; 103% with SF-268 CNS. Also, the growth was 93.9% in the experiment with SF-295 CNS, 95.1% with SF-539 CNS, 102% in the experiment on UACC-257 melanoma and 94.6% with M14 melanoma.

The values above are taken from PubChem BioAssay (NCI).
